{"source": "ChEMBL document CHEMBL4513216", "about": "“Probing the Open Global Health Chemical Diversity Library for Multistage-Active Starting Points for Next-Generation Antimalarials” (ACS Infect Dis, 2020)", "note": "Out of some 69,000 compounds screened, about 8,600 (12%) showed an effect of 50% or more. The entries come from a sample that favours strong results as a whole."}
{"test_system": "Plasmodium berghei", "test": "Screen against P. berghei liver stage (PbLuc), transformed with Luciferase, at 10uM", "type": "functional, HepG2", "conditions": "tested at 10 uM", "units": {"INHIBITION": "%"}}
{"smiles": "O=C(c1ccccc1)N1Cc2nccn2CC(Cn2ncccc2=O)C1", "note": "(stereo not given)", "INHIBITION": 11.5}
{"smiles": "Cc1nccn1Cc1nnc(C2CCN(c3ccncc3F)CC2)n1C", "INHIBITION": -21.9}
{"smiles": "Cn1cc(CN2CCc3c(nnn3C)C2COCc2ccccc2)cn1", "note": "(stereo not given)", "INHIBITION": -90.3}
{"smiles": "O=C(C[C@@H]1COC[C@H]2CN(Cc3cccnc3)C[C@@H]12)NCC1CC1", "INHIBITION": 54.4}
{"smiles": "Cc1ccc(C(=O)N2CCCC2c2nnc3n2CCCCC3)s1", "note": "(stereo not given)", "INHIBITION": 13}
{"smiles": "CC(=O)N1CCC2(CC1)C(=O)N(CC1CCN(C)CC1)c1ccccc12", "INHIBITION": -4.82}
{"smiles": "O=C(NC1(c2nccs2)CCCC1)c1cc(C2CC2)on1", "INHIBITION": 36.5}
{"smiles": "Clc1cccc(C(NCc2ncc[nH]2)c2ccccn2)c1", "note": "(stereo not given)", "INHIBITION": 83.2}
{"smiles": "N#CCCN(CC1CCCO1)C(=O)c1ccc(C#N)cc1", "note": "(stereo not given)", "INHIBITION": -5.31}
{"smiles": "NC(=O)C1(Cc2ccccc2-c2cncnc2)CCCNC1", "note": "(stereo not given)", "INHIBITION": 12.915}
{"smiles": "COCC1CN(C(=O)Cc2ccccn2)Cc2c1cnn2CC1CC1", "note": "(stereo not given)", "INHIBITION": 15.9}
{"smiles": "CCN1CC(NC(=O)Nc2nc(C)n(C(C)C)n2)CC1=O", "note": "(stereo not given)", "INHIBITION": 64.4}
{"smiles": "Cn1ccc(C(=O)N2CCC(Cc3ccc4ncccc4c3)CC2)n1", "INHIBITION": 28.1}
{"smiles": "O=C1CC[C@H]2[C@H](CCN2C(=O)C2CCCO2)N1Cc1cccnc1", "note": "(stereo not given in full)", "INHIBITION": 5.96}
{"smiles": "C[C@@H]1CN(CCOc2ccc(Cl)cc2)CC[C@@]1(O)C1CCOCC1", "INHIBITION": -17.8}
{"smiles": "CCOC(=O)CC1CCCCN1C(=O)c1cc(C)on1", "note": "(stereo not given)", "INHIBITION": 17.5}
{"smiles": "O=C(NCC1CC1)[C@H]1C[C@H]2CN(S(=O)(=O)Cc3ccccc3)C[C@@H]1O2", "INHIBITION": 43.2}
{"smiles": "Cc1ccc(NC2CCN(C(=O)c3ccc(C(N)=O)s3)CC2)nn1", "INHIBITION": 42}
{"smiles": "COCCNc1nc2c(c(NCCc3cccs3)n1)CCNCC2", "INHIBITION": 28}
{"smiles": "CCC(CN1CCN(C)CC1)NC(=O)C1(c2cccc(F)c2)CC1", "note": "(stereo not given)", "INHIBITION": 37.5}
{"smiles": "COCC(=O)N1CCCn2c(CN3CCCC3)nnc2C1", "INHIBITION": 56.6}
{"smiles": "COc1cccc(CN(C)C(=O)CN2CCN(c3nccs3)CC2)c1", "INHIBITION": 60.4}
{"smiles": "C=c1ncsc1=C1NC(c2cccc(CN3CCOCC3)c2)=NO1", "INHIBITION": 12.6}
{"smiles": "CCN(C(=O)C1Cc2cc(Cl)ccc2O1)C1CC1", "note": "(stereo not given)", "INHIBITION": 38.3}
{"smiles": "OCc1cccc(CNCc2cccc3c2OCCO3)c1", "INHIBITION": -33.4}
{"smiles": "Cc1nc[nH]c1C(=O)N1CCC2(CN(C)C(=O)O2)C1", "note": "(stereo not given)", "INHIBITION": -11.2}
{"smiles": "CCC(C(=O)N(C)Cc1cc(COC)[nH]n1)n1cccn1", "note": "(stereo not given)", "INHIBITION": -29.2}
{"smiles": "CC(C)CN1CC2(CCN(C(=O)c3cn4cccnc4n3)CC2)CC1=O", "INHIBITION": -13.6}
{"smiles": "CN(C)C(=O)n1c(C(=O)NC(C)(C)CO)cc2c1c1ccccc1n2C", "INHIBITION": -24.9}
{"smiles": "CN1C[C@@H]2CN(C(=O)C3CCOC3)C[C@@H]2C1=O", "note": "(stereo not given in full)", "INHIBITION": 33}
{"smiles": "CC(=O)N1CCc2c(nc(N(C)C)nc2N(C)CC2CCCO2)C1", "note": "(stereo not given)", "INHIBITION": 41.4}
{"smiles": "CC(C)Sc1ncccc1C(=O)NCc1cccc(N(C)C)c1", "INHIBITION": 19.6}
{"smiles": "COc1cc(CN2C[C@H](OC)[C@]3(CCCO3)C2)ccc1F", "INHIBITION": 35.2}
{"smiles": "O=C(NCC1Cn2nnc(-c3cccc(F)c3)c2CO1)c1ccc[nH]1", "note": "(stereo not given)", "INHIBITION": 9.63}
{"smiles": "Cc1c[nH]nc1C1CCCN1Cc1nccn1C", "note": "(stereo not given)", "INHIBITION": 18.4}
{"smiles": "CCc1nc(C)cn1C(=O)Nc1ccccc1", "INHIBITION": 48.6}
{"smiles": "Cn1cc(C[C@H]2[C@H](O)CCN2CC2CC2)cn1", "INHIBITION": 18.8}
{"smiles": "CNC(=O)CN1CCC(OCc2ccc(Cl)c(Cl)c2)CC1", "INHIBITION": 65.6}
{"smiles": "Cn1cc(CCNC(=O)N2CCCC(c3nncn3C)C2)cn1", "note": "(stereo not given)", "INHIBITION": -18}
{"smiles": "CCn1cc(-c2cc(C(=O)N3CCOCC3)c3cc(Cl)ccc3n2)cn1", "INHIBITION": 12.9}
{"smiles": "O=C1NC2(CCN(Cc3ccoc3)CC2)CC1c1ccncc1", "note": "(stereo not given)", "INHIBITION": 32.4}
{"smiles": "CCCc1nc(CN2CCCC2c2cnn(C)c2)cs1", "note": "(stereo not given)", "INHIBITION": -32}
{"smiles": "Cc1ccc(CNC(c2ccccc2)c2nccn2C)cc1C", "note": "(stereo not given)", "INHIBITION": 54.9}
{"smiles": "Cc1c(Cl)c(C(=O)NC(C)CN2CCOCC2)nn1C", "note": "(stereo not given)", "INHIBITION": 54.9}
{"smiles": "Oc1nc(N2CCCC2)nc2c1CCN(Cc1cccnc1)CC2", "INHIBITION": 24.8}
{"smiles": "CNc1cc(C)nc(-c2cc(NCCO)nc3[nH]ccc23)n1", "INHIBITION": -28.4}
{"smiles": "Cc1nc(C(F)(F)F)nc(N2CCC3(CC2)CC(C(=O)O)N(C)C3)c1C", "note": "(stereo not given)", "INHIBITION": 47.2}
{"smiles": "COc1cccc(CN(C)C(=O)CSc2ccc3c(c2)OCCO3)c1", "INHIBITION": -45.8}
{"smiles": "CCS(=O)(=O)N1CCn2cc(CN(C)Cc3ccco3)nc2C1", "INHIBITION": 47.4}
{"smiles": "COc1ccc(Cl)cc1CNCCCn1ccnc1", "INHIBITION": -22.1}
